{"source": "PubChem BioAssay AID588727", "about": "(Southern Research Specialized Biocontainment Screening …, 2011)", "assay": "inhibitors of VEEV TC-83 cytopathic effect, confirmation, Vero cells (AID 588727)", "settings": "VEEV TC-83 cytopathic effect inhibition, at 20 µM", "key": {"[1]": {"settings": "stronger effect = higher value unless noted"}}, "note": "About 450 (0.13%) of roughly 350,000 compounds were called active. How the calls were made is not given here. These entries were drawn from the full list. Results with a measured potency or affinity are listed apart.", "data": [{"smiles": "O=c1c2c([nH]c3ccccc13)CCCC2", "values": [{"measurement": "inhibition", "setting": "[1]", "result": "0.1% (inactive)"}]}, {"smiles": "O=c1c2c([nH]c3ccccc13)CCCCC2", "values": [{"measurement": "inhibition", "setting": "[1]", "result": "2.45% (inactive)"}]}, {"smiles": "Fc1ccc(NC(=S)NCc2ccc3c(c2)OCO3)cc1", "values": [{"measurement": "inhibition", "setting": "[1]", "result": "1.24% (inactive)"}]}, {"smiles": "COc1ccc(CCNC(=O)Cn2c(=O)oc3cc(Cl)ccc32)cc1OC", "values": [{"measurement": "inhibition", "setting": "[1]", "result": "1.85% (inactive)"}]}, {"smiles": "CC1CCCCC1NC(=O)/C(C#N)=C/c1ccccc1F", "note": "(centres undefined)", "values": [{"measurement": "inhibition", "setting": "[1]", "result": "10.5% (inactive)"}]}, {"smiles": "O=C(/C=C/c1ccccc1[N+](=O)[O-])NC1CCCC1", "values": [{"measurement": "inhibition", "setting": "[1]", "result": "inactive"}]}, {"smiles": "COCCNC(=O)/C(C#N)=C/C=C/c1ccccc1[N+](=O)[O-]", "values": [{"measurement": "inhibition", "setting": "[1]", "result": "55.2% (inactive)"}]}, {"smiles": "N#C/C(=C\\c1ccccc1[N+](=O)[O-])C(=O)NC1CCCCC1", "values": [{"measurement": "inhibition", "setting": "[1]", "result": "6.23% (inactive)"}]}, {"smiles": "Cc1ccc(-c2nn(-c3ccccc3)cc2/C=N/n2c(-c3ccncc3)n[nH]c2=S)cc1", "values": [{"measurement": "inhibition", "setting": "[1]", "result": "0.07% (inactive)"}]}, {"smiles": "COc1cc(C(=O)NNC(=O)CCOc2ccccc2)cc(OC)c1OC", "values": [{"measurement": "inhibition", "setting": "[1]", "result": "inactive"}]}, {"smiles": "O=C(COc1ccc(-c2ccccc2)cc1)NNC(=O)NC1CCCCC1", "values": [{"measurement": "inhibition", "setting": "[1]", "result": "0.67% (inactive)"}]}, {"smiles": "N#Cc1c(NC(=O)c2ccc(Cn3cc(Br)cn3)o2)sc2c1CCCCCC2", "values": [{"measurement": "inhibition", "setting": "[1]", "result": "inactive"}]}, {"smiles": "COCC1CCCCN1C(=O)c1cccc(OC2CCN(C(=O)C3CC3)CC2)c1", "note": "(centres undefined)", "values": [{"measurement": "inhibition", "setting": "[1]", "result": "inactive"}]}, {"smiles": "COc1ccc(C(=O)NCc2ccc(F)cc2)cc1S(=O)(=O)N1CCCC1", "values": [{"measurement": "inhibition", "setting": "[1]", "result": "10.6% (inactive)"}]}, {"smiles": "Cc1cc(OC(=O)c2cc(Cl)nc3ccccc23)ccc1Cl", "values": [{"measurement": "inhibition", "setting": "[1]", "result": "2.81% (inactive)"}]}, {"smiles": "CSCCC(NS(=O)(=O)c1ccc2[nH]c(=O)c(=O)[nH]c2c1)C(=O)O", "note": "(centres undefined)", "values": [{"measurement": "inhibition", "setting": "[1]", "result": "inactive"}]}, {"smiles": "CCOC(=O)C1CCCc2c1[nH]c1ccc(Cl)cc21", "note": "(centres undefined)", "values": [{"measurement": "inhibition", "setting": "[1]", "result": "0.82% (inactive)"}]}, {"smiles": "CCNC(=O)C1CCCc2c1[nH]c1ccc(Cl)cc21", "note": "(centres undefined)", "values": [{"measurement": "inhibition", "setting": "stronger effect = higher value", "result": "0.89% (inactive)"}, {"measurement": "inhibition", "setting": "measured here: 10K pilot screen inhibition, stronger effect = higher value", "result": 1.04, "unit": "%"}]}, {"smiles": "COc1ccc(-c2nn(-c3ccccc3)cc2/C=C/C(=O)N2CCOCC2)cc1OC", "values": [{"measurement": "inhibition", "setting": "[1]", "result": "7.65% (inactive)"}]}, {"smiles": "Cc1cc(C)cc(N(C(=O)c2ccc(Br)o2)C2C=CS(=O)(=O)C2)c1", "note": "(centres undefined)", "values": [{"measurement": "inhibition", "setting": "[1]", "result": "inactive"}]}, {"smiles": "O=[N+]([O-])c1cccc(/C=N/Nc2nc(NCc3ccccc3)nc(N3CCOCC3)n2)c1", "values": [{"measurement": "inhibition", "setting": "[1]", "result": "2.74% (inactive)"}]}, {"smiles": "O=[N+]([O-])c1ccc(/C=N/Nc2nc(NCc3ccccc3)nc(N3CCOCC3)n2)cc1", "values": [{"measurement": "inhibition", "setting": "[1]", "result": "3.18% (inactive)"}]}, {"smiles": "COc1ccc2c(c1)OC[C@H]1[C@H]2N2C(=O)c3cc(Br)ccc3NC(=O)[C@@]2(C)[C@H]1c1ccccc1", "values": [{"measurement": "inhibition", "setting": "[1]", "result": "1.07% (inactive)"}]}, {"smiles": "O=c1[nH]ncc(N2CCCC2)c1Cl", "values": [{"measurement": "inhibition", "setting": "[1]", "result": "inactive"}]}, {"smiles": "CC(=O)c1cc(C)ccc1OC(=O)c1ccco1", "values": [{"measurement": "inhibition", "setting": "[1]", "result": "inactive"}]}, {"smiles": "CC(NC(=O)c1cccc(S(=O)(=O)N2CCN(Cc3ccccc3)CC2)c1)c1ccc(Br)cc1", "note": "(centres undefined)", "values": [{"measurement": "inhibition", "setting": "[1]", "result": "2.86% (inactive)"}]}, {"smiles": "COc1ccc(NC(=O)CCCN2C(=O)/C(=C\\c3ccco3)SC2=S)cc1", "values": [{"measurement": "inhibition", "setting": "[1]", "result": "13.5% (inactive)"}]}, {"smiles": "O=C(CCCN1C(=O)/C(=C/c2ccco2)SC1=S)Nc1cccc(C(=O)O)c1", "values": [{"measurement": "inhibition", "setting": "[1]", "result": "11.7% (inactive)"}]}, {"smiles": "O=C(CC(C(=O)c1ccccc1)c1ccccc1)c1ccccc1", "note": "(centres undefined)", "values": [{"measurement": "inhibition", "setting": "[1]", "result": "12.6% (inactive)"}]}, {"smiles": "O=C(CC(CC(=O)c1ccccc1)c1ccccc1)c1ccccc1", "values": [{"measurement": "inhibition", "setting": "[1]", "result": "1.3% (inactive)"}]}, {"smiles": "CC(=O)N/C(=C/c1ccc(OS(=O)(=O)c2ccc(C)cc2)cc1)C(=O)NCCCO", "values": [{"measurement": "inhibition", "setting": "[1]", "result": "inactive"}]}, {"smiles": "NC(=O)N1c2ccccc2C=Cc2ccccc21", "values": [{"measurement": "inhibition", "setting": "[1]", "result": "0.99% (inactive)"}, {"measurement": "outcome", "setting": "[1]", "result": "inactive"}]}, {"smiles": "CNC(=O)N1c2ccccc2C=Cc2ccccc21", "values": [{"measurement": "inhibition", "setting": "[1]", "result": "1.28% (inactive)"}]}, {"smiles": "COc1ccc(OCc2cc(C(=O)NCC(C)(C)N3CCOCC3)no2)c(Cl)c1", "values": [{"measurement": "inhibition", "setting": "[1]", "result": "2.39% (inactive)"}]}, {"smiles": "OC(COCc1cccs1)CN1CCN(c2cccc(Cl)c2)CC1", "note": "(centres undefined)", "values": [{"measurement": "inhibition", "setting": "[1]", "result": "inactive"}]}, {"smiles": "Cc1ccc(C(=O)C=CC=Cc2ccccc2)cc1", "values": [{"measurement": "inhibition", "setting": "[1]", "result": "inactive"}]}, {"smiles": "Cc1ccc(/C=C/C(=O)c2ccccc2)cc1", "values": [{"measurement": "inhibition", "setting": "[1]", "result": "inactive"}]}, {"smiles": "Cn1cnc2c(SCc3ccccc3)ncnc21", "values": [{"measurement": "inhibition", "setting": "[1]", "result": "inactive"}]}, {"smiles": "CCCCn1cnc2c(SCc3ccccc3Cl)nc(N)nc21", "values": [{"measurement": "inhibition", "setting": "[1]", "result": "6.5% (inactive)"}]}, {"smiles": "OCCn1cnc2c(SCc3ccccc3)ncnc21", "values": [{"measurement": "inhibition", "setting": "[1]", "result": "6.32% (inactive)"}]}, {"smiles": "CC(C)Cn1cnc2c(SCc3ccccc3Cl)nc(N)nc21", "values": [{"measurement": "inhibition", "setting": "[1]", "result": "9.3% (inactive)"}]}, {"smiles": "CCC(C(=O)NCCCN1CCCC1=O)n1c2ccccc2c2nc(=O)cc(C)n21", "note": "(centres undefined)", "values": [{"measurement": "inhibition", "setting": "[1]", "result": "inactive"}]}, {"smiles": "CC(C)C(C)NC(=O)CN1C(=O)NC(C)(c2ccc3ccccc3c2)C1=O", "note": "(centres undefined)", "values": [{"measurement": "inhibition", "setting": "[1]", "result": "inactive"}]}, {"smiles": "COc1ccc(-n2c(SC(C)C(=O)Nc3ncc(Cl)cc3Cl)nc3ccccc32)cc1", "note": "(centres undefined)", "values": [{"measurement": "inhibition", "setting": "[1]", "result": "8.08% (inactive)"}]}, {"smiles": "COCCn1c(SCC(=O)Nc2ccc(Cl)cn2)nc2ccccc21", "values": [{"measurement": "inhibition", "setting": "[1]", "result": "2.54% (inactive)"}]}, {"smiles": "CC(Sc1nnc(-c2ccccc2)c(-c2ccccc2)n1)C(=O)Nc1ncc(Cl)cc1Cl", "note": "(centres undefined)", "values": [{"measurement": "inhibition", "setting": "[1]", "result": "0.85% (inactive)"}]}, {"smiles": "Cc1cc(SCC(=O)Nc2ncc(Cl)cc2Cl)nc2ccccc12", "values": [{"measurement": "inhibition", "setting": "[1]", "result": "0.95% (inactive)"}]}]}
